Screening results (PubChem BioAssay)
This is a sample that favours compounds with a hit; in the whole collection about 7.8% have one here.
Marburg entry inh = inhibitors of Marburg virus binding or cell entry; AID 540276; Marburg virus pseudotyped entry inhibition, cell reporter; Potency, µM (highest dose often 37.8 µM), for inactives: at the top dose activity change, negative = inhibition, most hits filed as inhibitors; hit rate 1.8% among 300,000; calls by dose curve; tested in HEK293 cells; also: potency is read from the fitted curve at half-maximal effect
Vaccinia mCherry = vaccinia inhibition (mCherry reporter); Vaccinia virus mCherry reporter infection, fluorescence; Potency, µM (series often up to 36.5 µM), for inactives: at the top dose activity change, negative = inhibition, actives largely listed as inhibitors; hit rate 0.63% among 310,000; calls by dose curve; tested in A549 cells; also: potency is read from the fitted curve at half-maximal effect; nearly all actives have a fitted effect of over 35% in size
HCV inh = inhibitors of hepatitis C virus infection; AID 651820; Huh7.5.1 HCVcc-Cre infection, luciferase reporter, 44 h; hit rate 3.4% among 340,000; Potency, µM (series often up to 41.8 µM), without a hit: at the highest dose activity change, negative = inhibition, most hits filed as inhibitors; active = well fitted inhibition curve with a large enough effect; inconclusive = small, poorly fitted or top-dose-only effect, or another doubt; inactive = no such curve, though single readings can be large or run the other way; also: potency is read from the fitted curve at half-maximal effect
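1,000 cells/well; 4 h culture; + compound; + HCVcc-Cre (~0.5 moi); 44 h; luciferase substrate, RT 15 min; read 15 sec.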
Vaccinia Venus = inhibitors of vaccinia virus (Venus reporter); Vaccinia virus Venus reporter expression, fluorescence; Potency, µM (highest dose often 36.5 µM), without a hit: top-dose activity change, negative = inhibition, actives largely listed as inhibitors; hit rate 0.46% among 330,000; calls by dose curve; tested in A549 cells; also: potency is read from the fitted curve at half-maximal effect; nearly all actives have a fitted effect of over 30% in size
Lassa entry inh = inhibitors of Lassa virus binding or cell entry. Lassa virus pseudotype entry inhibition, cell reporter. Potency, µM (highest dose often 37.9 µM), for inactives: at the top dose activity change, negative = inhibition, most hits filed as inhibitors. hit rate 1.2% among 300,000; calls by dose curve; tested in HEK293 cells; also: potency is read from the fitted curve at half-maximal effect; nearly all actives have a fitted effect of over 50% in size
HCMV antiviral = blocks human cytomegalovirus replication | activity change, negative = inhibition, % at 57.5 µM | AID 1259415 | hit rate 4.5% among 410,000 | HFF cells, HCMV-luciferase reporter, 72 h; stronger effect = lower value; in the data active = activity change below about -60%; inconclusive = no clear call, values can overlap the other calls; inactive = above about -39%
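Cell-based, HFFs, 1000 cells/well, 16 h 37C; cpds in DMSO + HCMV-luc, MOI 1 PFU/cell; 72 h 37C; OneGlo luminescence after 5 min RT; norm. to buffer vs Salinomycin 10uM.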
The depositor's hits bear a star; i = inactive; ? = inconclusive; / = not tested or not shown; ! = repeats disagree; [ ] = dose if it differs, or a comment. % is scaled to controls: 0 for no effect and ±100 for the full control effect.

SMILES	Marburg entry inh	Vaccinia mCherry	HCV inh	Vaccinia Venus	Lassa entry inh	HCMV antiviral
Cc1cccc(/C=C2/S/C(=N/N=C3\CC4CCC3(C)C4(C)C)NC2=O)c1 (stereo unspecified)	?	/	?	1%	14µM*	-7
CCOc1ccccc1NC(=O)C1=C(C)Nc2ncnn2C1c1cccs1 (stereo unspecified)	/	-16%	/	-4%	?	-18
OCC1(Cc2ccccc2C(F)(F)F)CCN(Cc2ccc3c(c2)CCO3)CC1	?	-9%	9%	-13%	-5%[46.1 µM]	-76*
N#CSCC(=O)N1c2ccccc2CCc2ccccc21	?	-17%	?	?	?	-102*
O=C(Cc1ccccn1)N1CC(=O)N2[C@H](C1)[C@@H](c1ccc(Br)cc1)[C@@H]2CO	/	/	/	/	/	63
CN1CCN(C(=O)c2cccc(-c3cc(O)c4ncccc4c3)c2)CC1	/	/	/	/	/	-21
COc1cccc(O)c1CN1CCC(C(=O)Nc2ccc(-c3cccc(C)c3)cc2)CC1	?	-21%	1µM*	?	?	-31
CC(=O)c1c(O)cc(O)cc1CC(=O)O	/	5%	0.89µM*	-5%	/	-10
COc1ccc(NC(=S)N(CCC(C)C)C2CCN(C(C)C)CC2)cc1Cl	?	-21%	4µM*	-22%	?	-62*
Cc1nc2sc(-c3ccccc3)cc2c(=O)[nH]1	?	-7%	10µM*	-1%	?	64
C=C(CCN1C=C(C(=O)OCC)C(c2ccccc2)NC1=O)c1ccc(Cl)cc1 (stereo unspecified)	14%[14.2 µM]	/	/	/	/	/
Cc1ccc(CN2CCC(CNc3ncnc4onc(-c5ccc(Cl)cc5)c34)CC2)cc1	/	-18%	/	-25%	?	-10
CC(O)(CS(=O)(=O)Cc1ccc(Cl)cc1)C(=O)Nc1cccc(C(F)(F)F)c1 (stereo unspecified)	-6%	/	0%	/	-2%	-103*
CC1CCCN(C(=O)CSc2c3c(nc4cc(Cl)ccc24)CCCC3)C1 (stereo unspecified)	19%[46.1 µM]	-5%	/	-15%	-44%[46.1 µM]	-39
CC(=O)Oc1ccc(C(=O)Nc2cccc(C(=O)NC(C)(C)C)c2)cc1	16%[46.1 µM]	-3%	13µM*	-1%	-11%	-4
COc1ccccc1CNC(=O)CSc1nc2nc(C)c(Cc3ccccc3Cl)c(C)n2n1	9%[46.1 µM]	-8%	/	-9%	-6%[46.1 µM]	-3
CCSc1nc2c(c(=O)[nH]c(=O)n2C)n1Cc1ccc(Cl)cc1	?	/	-9%	-3%	3%	-21
CCN(CC)C(=O)CSc1nc2c(sc(=S)n2-c2ccccc2)c(=O)n1-c1ccc(OC)c(OC)c1	/	/	?	/	/	-68*
O=C(CSc1ccc(Cl)cc1)Nc1ccccc1N1CCN(C(=O)c2ccccc2)CC1	?	/	-24%	?	16µM*	-21
CCCCOC(=O)c1ccc(Nc2nc3ccc(C(=O)c4ccccc4)cc3n3cnnc23)cc1	/	-27%	/	?	?	0
Cc1ccc(C(=O)CSc2nnnn2C(C)C)c(C)c1	5.6µM*	?	6%	-19%	7.1µM*	?
CCSCCc1nnc(NC(=O)Nc2cccc(C(F)(F)F)c2)s1	/	/	3.5µM*	/	/	-83*
COc1cccc(NC(=O)C2CCN(Cc3cnn(-c4ccccc4)c3-n3cccc3)CC2)c1	?	/	11µM*	/	?	-19
COc1ccc(/C=C(\C#N)C(=O)NCCc2ccccc2)cc1OCc1ccccc1	11µM*	-7%	?	-20%	?	-14
CCOC(=O)C1=C(O)/C(=C\c2cccs2)N=C1C	-4%	-2%	-6%	-7%	13%	13
SMILES	Marburg entry inh	Vaccinia mCherry	HCV inh	Vaccinia Venus	Lassa entry inh	HCMV antiviral
COC(=O)c1ccccc1NC(=O)NCCc1c(C)nn(C)c1C	/	-12%	/	-3%	-4%[46.1 µM]	-9
COc1ccc(CCN2C(=O)CSC2=S)cc1OC	?	-13%	-1%	46%	?	-101*
COc1cc(O)c(C(=O)c2ccccc2)cc1O	/	?	/	-7%	/	/
Cc1ccc(NCC(=O)N=Nc2c(O)[nH]c3ccc([N+](=O)[O-])cc23)cc1	-2%	i	-10%	-1%	-20%	0
COc1ccc(N(CC(=O)NN=C2CCCCCCC2)S(=O)(=O)c2ccccc2)cc1	-11%	i	9%	-13%	11%	-64*
CCOC(=O)N1CCC(n2c(SCC(=O)N3CCC(C)CC3)nc3ccccc3c2=O)CC1	-65%	/	13µM*	/	?	?
CCN(CC)S(=O)(=O)c1ccc(C)c(NC(=S)N2CCN(Cc3ccc4c(c3)OCO4)CC2)c1	?	-26%	6.3µM*	-15%	?	-99*
N#CC[n+]1cccc(Br)c1	/	37%	/	-3%	/	/
COc1ccc(C2CC(=O)c3sc(NC(C)=O)nc3C2)cc1 (stereo unspecified)	?	i	13%	-17%	-7%	-70*
COc1ccc(NC(=O)Nc2ccc(OCc3ccccc3)cc2)cn1	/	/	?	/	/	-27
COc1cc(N(C)C)ccc1/C=C/c1ccnc2ccccc12	/	-28%	/	47%	/	/
CCOC(=O)Cc1csc(NC(=O)c2ccc(NC(C)=O)cc2)n1	0%	/	-6%	-3%	5%	-3
CCN(CC)C(=O)c1oc2ccc(S(=O)(=O)N3CCCCCC3)cc2c1C	?	-1%	25µM*	-16%	?	?
CCOCCCNC(=O)c1c(NC(=O)c2nc(SCC)ncc2Cl)sc2c1CCCC2	/	4%	/	-6%	/	/
Oc1c(C(Nc2ccccn2)c2ccccc2)ccc2cccnc12 (stereo unspecified)	/	11µM*	/	?	/	/
CN(Cc1ccc(F)cc1)C(=O)c1cccc(S(=O)(=O)N2CCN(Cc3ccccc3)CC2)c1	?	-23%	?	-20%	?	-36
O=C(CCCO)NNc1c2ccccc2nc2ccccc12	8%[46.1 µM]	-22%[7.34 µM]	1µM*	-4%[7.34 µM]	-5%	-21
CC(C)(C)c1ccc(/C=N/Nc2cccc(C(=O)O)c2)cc1	/	/	14%	/	/	160
COc1cc2c(cc1[N+](=O)[O-])-c1ccc([N+](=O)[O-])cc1C2=NO	/	-3%	/	-19%	/	-94*
Cc1ccccc1CNC(=O)C1CCCN(c2nnc(C)c3c(C)n(-c4ccccc4)nc23)C1 (stereo unspecified)	/	/	11%	/	/	-101*
